In ChEMBL document CHEMBL3988442, “University of Dundee, Small-Polar-MMV Screening Library” (2021):

Organism: Homo sapiens
Test: To identify inhibition of the IFN signalling (Jak-Stat) pathway via expression of an eGFP reporter gene under the control of an IFN-stimulated response element (ISRE) containing MxA promoter.
Assay type: functional
Parameters: scale not given: direction of the effect not stated beside the values
Details: 30 µM

| Compound | Percent Effect [%] |
| --- | --- |
| CN1CC(=O)N(c2cnn(C)c2)CC12CCN(Cc1ccccc1)C2 (centres undefined) | -7.57 |
| NC(=O)C(CNC(=O)Cc1ccc(F)cc1)Cc1ccc(F)cc1 (centres undefined) | 19.6 |
| O=C(N1CCOCC1)N1CCc2ncnc(NC3CC3)c2CC1 | 19.9 |
| Cn1cccc1C(=O)N1CCn2cc(CNC(=O)CC3CC3)nc2C1 | 0.949 |
| Clc1cc(CN2CCCC2Cn2cncn2)c2ncccc2c1 (centres undefined) | -0.129 |
| CCc1nnc2n1CCN(Cc1csc(-c3cnn(C)c3)n1)C2 | -7.26 |
| COc1ccc(C(CNC(=O)Nc2cn[nH]c2)N2CCOCC2)cc1 (centres undefined) | -2.67 |
| Cc1nn(C)c(C)c1C1CCCN1CC(=O)Nc1ccncc1 (centres undefined) | 7.51 |
| Cc1nn(C)c(N(C)C)c1CNC1CCc2c(F)cccc21 (centres undefined) | -1.05 |
| Cc1ccccc1C(=O)CN1C(=O)c2ccccc2CS1(=O)=O | 18.7 |
| CS(=O)(=O)N1CCC(C(=O)NC(Cc2ccsc2)c2ccccn2)CC1 (centres undefined) | 13.2 |
| COc1cccc(Cc2nnc(SC3CCOC3=O)o2)c1 (centres undefined) | 5.46 |
| Cc1ccc(N2CCC3(CC2)CC(OCC(=O)N(C)C)CO3)nn1 (centres undefined) | -14.6 |
| CC(NC(=O)NCc1cccnc1N1CCCCC1)c1nccs1 (centres undefined) | 2.75 |
| CCc1ccc(NS(=O)(=O)CC2=NC(=O)n3cccc3C2=O)cc1 | 0.554 |
| c1ncn(CC2CCCN(Cc3nc(C4CC4)no3)C2)n1 (centres undefined) | -5.79 |
| N#Cc1ccc(C(=O)N2CCC3(CC2)C(=O)Nc2ccccc23)cn1 | 0.335 |
| Cc1ccc(-c2nc(CNCCn3cccn3)cs2)o1 | 10.3 |
| Cc1cnc2n(c1=O)CC(C(=O)Nc1ccccc1Cl)CS2 (centres undefined) | -7.02 |
| CCn1c(N)nc2cc(C(=O)NCCc3ccccc3C)cnc21 | 20.2 |

| Compound | Percent Effect [%] |
| --- | --- |
| O=C(NCCCN1CCCC1)c1n[nH]c(=O)c2ccccc12 | 11.3 |
| Cc1nc(CN2CCCC(NCCOCC(F)(F)F)C2)no1 (centres undefined) | -2.76 |
| O=C1C[C@H]2[C@@H](CCN2C(=O)c2ccccc2)N1CCN1CCOCC1 | 0.931 |
| CC(C)Oc1ncccc1CNC(=O)N1CCC(C(N)=O)C1 (centres undefined) | 23.8 |
| CNc1nc2c(c(C(=O)N3CCCC3)n1)CN(Cc1nccn1C)CC2 | 8.05 |
| CC(C)NC(=O)c1sccc1N(C)S(=O)(=O)c1ccc(Cl)cc1 | 22.6 |
| COc1nn(C)c2c1CCCN(C(=O)c1ccccc1)C2 | 3.41 |
| COCC(=O)N1CC[C@@H]2O[C@H](COCc3ccncc3)CC[C@@H]21 | -0.209 |
| Fc1ccc(-c2cnc(CN3CCCC3Cn3cccn3)o2)cc1 (centres undefined) | 24.8 |
| O=C(C1CC=CC1)N1CCc2c(COCc3ccncc3)cncc2C1 | -4.59 |
| O=C(NCC(F)(F)F)NC1CCCc2c1cnn2CCO (centres undefined) | 7.67 |
| O=C(CCOc1ccccc1)N1CCC(Nc2cccnn2)CC1 | 8.93 |
| Cc1cc(CN2CCN(c3ccc4nncn4n3)C(C)C2)no1 (centres undefined) | 19.6 |
| Cc1n[nH]c(C)c1C1COCCN1C(=O)Cc1cccc(F)c1 (centres undefined) | -1.33 |
| CCC(C)(NCC(=O)Nc1ccccc1)c1nc(C)cs1 (centres undefined) | -24.9 |
| Cc1ccc(-c2nnc(CN3CCc4cnc(C)nc4C3)o2)cc1 | 15.6 |
| Cc1cccc2c1OCCC2NCc1c(C)nn(C)c1N(C)C (centres undefined) | 24.8 |
| CC(C#N)CSc1ccccc1NCC(=O)NCc1ccccc1 (centres undefined) | 19.4 |
| O=C(Cn1cc(I)cn1)N1CCCC1 | 20.5 |
